Only some compounds are listed: those with a hit (about 4.2% of all), similar ones and a draw of the others.
tim23-1 inh = growth inhibitors of tim23-1 mutant yeast, primary screen, luminescence, uHTS. S. cerevisiae tim23-1 growth, BacTiter-Glo luminescence, 24 h. inhibition, % at 20 µM. hit rate 1.3% among 330,000. AID 463212, 2010;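 active means growth inhibition of the mutant yeast at or above 50%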;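 further: temperature-sensitive mutant grown at 25 °C; plate controls were DMSO-treated mutant yeast for no effect and medium wells lacking yeast for full effect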
TIM10 inh = growth inhibitors of isogenic TIM10 control yeast, primary screen, counter-screen for tim10-1 yeast inhibitor project, luminescence, uHTS | S. cerevisiae TIM10 strain growth, BacTiter-Glo luminescence, 24 h | inhibition, % at 10 µM | hit rate 1.4% among 330,000;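 active means inhibition of 40% or more at the single tested concentration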;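 further: wild-type TIM10 isogenic control strain grown at permissive 25 °C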
NALP1 yeast inh = NALP1 inflammasome inhibitors in reconstituted yeast, colorimetric, S. cerevisiae, triplicate retest | inhibition, % at 10 µM | S. cerevisiae NALP1/ASC/caspase-1 growth, X-gal OD620, 72 h | hit rate 0.61% among 280,000; in the data active means inhibition mostly above about 24%, no sharp cut-off; inactive means mostly below about 32%
NLRP3 yeast inh = NALP3 inflammasome inhibitors in reconstituted yeast, primary screen, luminescence, uHTS | Yeast reconstituted NLRP3/ASC/caspase-1, beta-gal luminescence, 24 h | inhibition, % at 10 µM | hit rate 0.39% among 330,000 | AID 2825, 2010;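 active means inhibition of 50% or more; inactive means inhibition below 50%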;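 further: plate controls were induced DMSO wells for no effect and uninduced yeast grown without galactose for full effect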
V-ATPase pH = regulators of yeast V-ATPase proton pumping, primary screen, pHLuorin cytosolic pH fluorescence | response, % at 10 µM | S. cerevisiae | hit rate 0.37% among 350,000 | AID 504577, 2011; in the data active means response mostly above about 7.3%, no sharp cut-off; inactive means mostly below about 5.4%; further: actives read high
tim10-1 inh = growth inhibitors of tim10-1 mutant yeast, primary screen, luminescence, uHTS | S. cerevisiae tim10-1 ts strain growth, BacTiter-Glo, 24 h | inhibition, % at 20 µM | hit rate 2.2% among 330,000 | AID 463190, 2010;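 active means inhibition of at least 40%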;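 further: mutant grown at 25 °C; 0% = DMSO wells with yeast and 100% = wells holding no yeast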
tim10-1 conf = growth inhibitors of tim10-1 mutant yeast, confirmation, single concentration, luminescence, S. cerevisiae | inhibition, % at 20 µM | shares compounds with tim10-1 inh | S. cerevisiae tim10-1 ts strain growth, BacTiter-Glo, 24 h | hit rate 56% among 7,400;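 active means inhibition of yeast growth at or above a set limit in either of two repeat tests at 20 µM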;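 further: tim10-1 mutant grown at permissive 25 °C to find synthetic lethal compounds; 0% = DMSO yeast wells and 100% = medium wells without yeast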
Numbers without * were called inactive; · = no result given.

SMILES | tim23-1 inh | TIM10 inh | NALP1 yeast inh | NLRP3 yeast inh | V-ATPase pH | tim10-1 inh | tim10-1 conf
O=C(NCCO)c1cc2c([nH]c3ccccc32)c(-c2ccccc2)n1 | 23 | 15 | 19 | 11 | -1 | 43* | 14
O=C(c1ccc(CS(=O)Cc2ccc(Cl)cc2)o1)N1CCN(c2ccc(F)cc2)CC1 (centres undefined) | 18 | 7 | 15 | 0 | 3 | 30 | ·
O=C(OCc1ccc([N+](=O)[O-])cc1)C1CC(=O)N(CCc2ccccc2)C1 (centres undefined) | 27 | 18 | · | 3 | 0 | 43* | 17
CCOC(=O)C1CCN(C(=S)Nc2ccc(Cl)cc2C)CC1 | 19 | -9 | -11 | 0 | 0 | 20 | ·
CC(=O)c1cc(NC(=O)c2ccc(Cl)cc2)c(=O)oc1/C=C/N(C)C | 14 | 28 | 38 | 25 | 2 | 46* | 28
CCCCOc1ccc(/C=C2/Sc3ccccc3C2=O)cc1 | 1 | -6 | 17 | 37 | 6 | 29 | ·
O=C(/C=C/c1ccc(Cl)c([N+](=O)[O-])c1)Nc1ccc(NC(=O)c2ccco2)cc1 | · | · | 15 | · | -17 | · | ·
Cc1cc(C)n2nc(C(=O)Nc3ccn(Cc4ccccc4C)n3)cc2n1 | 16 | 6 | 19 | 1 | -1 | 6 | ·
COc1cc(-c2cc(-c3nnco3)c3ccccc3n2)cc(OC)c1OC | 27 | 6 | -6 | 6 | -3 | 14 | ·
CCCOC(=O)c1ccc(NS(=O)(=O)c2cccs2)cc1 | 38 | 30 | -8 | 17 | 2 | 54* | 35*
COc1ccc(-n2sc3c(c2=S)-c2cc(OC)ccc2NC3(C)C)cc1 | 33 | 5 | 28 | 14 | 0 | 23 | ·
O=C1NC(=O)/C(=C/c2ccccc2OCc2ccccc2)S1 | 20 | 40 | -14 | 18 | 0 | 46* | 37*
Nc1ncn(C2O[C@H](CO)[C@@H](O)[C@H]2O)c(=O)n1 (some centres undefined) | 3 | 1 | · | 12 | · | 4 | ·
Cc1cc(SCC(=O)N/N=C/c2ccco2)nc2ccccc12 | 28 | 3 | 6 | 6 | 1 | 40* | 15
C=CCOc1ccc(C2NC(=O)c3ccccc3O2)cc1 (centres undefined) | 3 | -1 | 4 | 29 | -3 | -1 | ·
O=S(=O)(c1cc(Cl)ccc1Br)N1CCCCC1 | 31 | -2 | 13 | -27 | -2 | 43* | 32*
O=c1c2cn[nH]c2nc(SCc2ccccc2F)n1-c1ccc(Br)cc1 | 39 | 23 | 27 | 8 | -4 | 42* | 23
CC(C)(C)SCCNS(=O)(=O)c1ccc(Cl)cc1 | 38 | 7 | -1 | 16 | 4 | 32 | ·
CCC(C(=O)c1ccc(O)cc1)c1ccccc1 (centres undefined) | 24 | 20 | 0 | -66 | 1 | 46* | 28
COc1ccc(C(=O)Nc2cc(C)on2)cc1S(=O)(=O)N1CC(c2ccccc2)CC1=O (centres undefined) | -1 | -7 | 30 | -2 | 0 | -18 | ·
c1ccc(-c2csc3ncnc(-n4cnc5ccccc54)c23)cc1 | 36 | 23 | 7 | 5 | -1 | 42* | 32*
Cn1c(=O)cc(Nc2ccccc2)c2c(=O)n(-c3ccccc3)c(=O)n(-c3ccccc3)c21 | 10 | 7 | 17 | 3 | 1 | -11 | ·
CC(C)(C)C1CCc2onc(C(=O)Nc3cnn(Cc4ccc(F)cc4)c3)c2C1 (centres undefined) | 2 | 4 | 34 | 8 | 5 | 14 | ·
Cc1c([N+](=O)[O-])c(C(=O)N2CCCC2)nn1C | 6 | 8 | -10 | -11 | -2 | 4 | ·
COc1cccc(C(C(=O)NC2CCCC2)N(CC2CCCO2)C(=O)Cc2cccs2)c1 (centres undefined) | 12 | 14 | -12 | 6 | 1 | 45* | 21
SMILES | tim23-1 inh | TIM10 inh | NALP1 yeast inh | NLRP3 yeast inh | V-ATPase pH | tim10-1 inh | tim10-1 conf
COc1ccc(/C=C/C(=O)NCc2cn(C)nc2C)cc1COc1ccc(Br)cc1 | 23 | 19 | 4 | -5 | 2 | 40* | 11
NC(=O)c1c(NC(=O)CSc2nc3c(c(C(F)(F)F)n2)CCc2ccccc2-3)sc2c1CCCC2 | 21 | -1 | · | -9 | 2 | -1 | ·
CCC(=O)NNc1cccc(Cl)n1 | -8 | -24 | 14 | 1 | -2 | -17 | ·
OCCN1CCN(CC(O)COc2ccc(C34CC5CC(CC(C5)C3)C4)cc2)CC1 (centres undefined) | -15 | 3 | 23 | 15 | 6 | 0 | ·
CCOc1ccc(N2C(=O)/C(=C\c3ccccc3OC)S(=O)(=O)C2c2cccc([N+](=O)[O-])c2)cc1 (centres undefined) | 34 | 16 | 14 | 12 | 2 | 45* | 41*
Cc1nc2ccc(NC(=O)c3ccc(Cl)c(NC(=O)c4cccs4)c3)cc2s1 | 21 | -10 | 18 | 14 | -2 | -11 | ·
O=C(CCNc1cc(Cl)cc(Cl)c1)c1cccs1 | 42 | 35 | 14 | 12 | 10 | 46* | 19
CCc1ccc(NC(=O)C/C(C)=N/NC(=O)COc2ccc(C)cc2Br)cc1 | 47 | 5 | -4 | 16 | -3 | 45* | 22
COc1ccccc1N1CCN(C(=O)COc2ccc(S(=O)(=O)NC(C)C)cc2)CC1 | 8 | -9 | 16 | -13 | 3 | 5 | ·
C=C1/C(=C\C=C2/CCC[C@]3(C)[C@@H]([C@H](C)/C=C/[C@@H](O)C4CC4)CC[C@@H]23)C[C@@H](O)C[C@@H]1O | 41 | 10 | · | 48 | · | 44* | 26
COc1cnc(-c2ccccn2)nc1Sc1ccc(C)cc1 | 35 | 27 | -5 | 38 | 3 | 44* | 26
O=C(N=Nc1c(O)[nH]c2ccccc12)c1ccco1 | -20 | 14 | -2 | -3 | -3 | 0 | ·
Cc1c(C(=O)Nc2ccccc2-c2ccccc2)cccc1[N+](=O)[O-] | 45 | 33 | 19 | 0 | -2 | 42* | 29
N#Cc1c(N2CCCC(O)C2)nc(N)c2c(N)nc3c(c12)CC(=O)N3C12CC3CC(CC(C3)C1)C2 (centres undefined) | 34 | 36 | 7 | 9 | -5 | 50* | 33*
CCCCCCCCCCOC(=O)Cn1c(COc2ccccc2)[n+](C)c2ccccc21 | -40 | 19 | 22 | 16 | 0 | -6 | ·
COc1cccc(Nc2ccc(-n3ccnc3)nn2)c1 | 3 | 0 | -2 | -9 | 1 | 1 | ·
C[C@H](CO)N1C[C@H](C)[C@H](CN(C)S(=O)(=O)c2cccs2)Oc2ccc(NC(=O)Nc3ccc4c(c3)OCO4)cc2CC1=O | -3 | -5 | · | 17 | 1 | 0 | ·
O=C(CNC(=O)c1ccccc1F)OC(C(=O)Nc1cc(C(F)(F)F)ccc1Cl)c1ccccc1 (centres undefined) | 13 | 9 | 41* | -17 | -2 | 43* | 23
COc1cc(C(=O)NC(=S)Nc2ccccc2N2CCCC2)cc(OC)c1OC | 28 | 34 | -7 | 5 | 1 | 51* | 13
CCOc1ccccc1OCCCC(=O)N1CCN(S(=O)(=O)c2ccc(C)cc2)CC1 | 23 | 11 | -31 | 11 | -5 | 41* | 16
